Measured values published in PubChem BioAssay (EPA / NIEHS).
Records with an inconclusive call do not appear. Activity calls are given as the source filed them. How the source made its calls: active means hit-call score of the fitted dose curve at least 0.9, where 1 is the maximum; inconclusive means response in the unintended direction; inactive means score below 0.9.

Each compound was assayed against Androgen receptor (Homo sapiens) (UniProt P10275) (assay: ATG_AR_TRANS: Attagene TRANS-FACTORIAL HepG2 Assay for human Androgen Receptor (AR) (AID 2282973)). Details: HepG2 Attagene TRANS-FACTORIAL AR reporter transcription.
In short: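 Chimeric nuclear receptor–Gal4 activity was assessed in human HepG2 hepatocytes after 24 h chemical dosing. Induced reporter mRNA was detected via labelled RT-PCR fragments on capillary electrophoresis, and gain of signal was analysed against DMSO.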

Androgen receptor (Homo sapiens), sequence (P10275 whole entry, looked up, the tested form may be a part): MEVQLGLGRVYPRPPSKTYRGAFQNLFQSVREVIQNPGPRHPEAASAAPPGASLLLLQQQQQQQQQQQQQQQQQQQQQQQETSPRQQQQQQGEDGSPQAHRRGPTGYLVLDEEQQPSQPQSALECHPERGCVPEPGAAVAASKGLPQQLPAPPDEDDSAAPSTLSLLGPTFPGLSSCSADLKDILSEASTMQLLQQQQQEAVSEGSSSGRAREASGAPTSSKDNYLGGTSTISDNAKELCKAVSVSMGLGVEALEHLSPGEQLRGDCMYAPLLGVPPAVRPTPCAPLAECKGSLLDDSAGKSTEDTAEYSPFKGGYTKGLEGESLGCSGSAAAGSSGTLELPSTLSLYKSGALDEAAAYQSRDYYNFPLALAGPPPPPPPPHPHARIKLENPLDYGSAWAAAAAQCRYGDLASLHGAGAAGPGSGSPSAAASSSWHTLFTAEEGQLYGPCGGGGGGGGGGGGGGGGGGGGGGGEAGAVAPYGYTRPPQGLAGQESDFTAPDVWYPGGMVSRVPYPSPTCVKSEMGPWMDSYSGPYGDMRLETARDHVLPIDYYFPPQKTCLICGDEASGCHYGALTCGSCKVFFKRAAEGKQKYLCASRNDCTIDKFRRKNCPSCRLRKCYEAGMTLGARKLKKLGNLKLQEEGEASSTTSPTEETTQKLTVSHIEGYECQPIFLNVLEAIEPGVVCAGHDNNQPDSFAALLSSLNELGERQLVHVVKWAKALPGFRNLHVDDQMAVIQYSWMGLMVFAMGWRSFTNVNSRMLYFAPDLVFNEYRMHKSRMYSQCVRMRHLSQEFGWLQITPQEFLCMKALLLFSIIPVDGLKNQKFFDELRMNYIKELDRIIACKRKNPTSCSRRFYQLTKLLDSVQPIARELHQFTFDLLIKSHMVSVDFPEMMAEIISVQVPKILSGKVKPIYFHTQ

| SMILES | outcome |
| --- | --- |
| CCCCCCCCSCCO | inactive |
| C[Si]1(C)O[Si](C)(C)O[Si](C)(C)O1 | inactive |
| FC(F)(F)C1(F)C(F)(F)C(F)(F)C(F)(F)C(F)(C(F)(F)F)C1(F)F (configuration not stated) | inactive |
| CC(=O)O[C@H]1C[C@@H]2CC[C@@]1(C)C2(C)C | inactive |
| CC=C(C)C(C)=O | inactive |
| CC(=O)OC1CCCCC1C(C)(C)C (configuration not stated) | inactive |
| CCCCCCS | inactive |
| Cc1cc(=O)[nH]c(C(C)C)n1 | inactive |
| CC1CCC(C(C)C)C(O)C1 (configuration not stated) | inactive |
| CC1=CCC2C(=O)OC(=O)C2C1 (configuration not stated) | inactive |
| C=CC(C)(CCC=C(C)C)OC(=O)C=Cc1ccccc1 (configuration not stated) | inactive |
| NCCCN1CCN(CCCN)CC1 | inactive |
